This note sets out measurements from PubChem BioAssay (NCATS).

Assay [1] concerns the target Glutathione peroxidase 1 (Homo sapiens) (UniProt P07203). Description: Primary qHTS Assay for Inhibitors of Recombinant Selenoprotein Glutathione Peroxidase 1 (GPX1) (AID 1845191). Further: nearly all actives have a fitted effect of over 65% in size. Further: potency means the concentration at half of the fitted maximal effect. On activity, negative = inhibition: on the % scale 0 is the no-effect control and ±100 the full control effect. The note with it: recombinant GPX1, GR-coupled NADPH fluorescence, 15 min; series mostly up to 48.8 µM. A digest of the protocol: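 GR-coupled assay: compounds preincubated 30 min at room temperature with GPX1, then reaction started with CHP; final 10 nM GPX1, 1 mM GSH, 0.5 mM CHP, 0.5 mM NADPH, 100 nM GR, 0.01% BSA, pH 7.5 Tris buffer. NADPH fluorescence (340/450 nm) read at 0 and 15 min.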

Assay [2] concerns the target Phospholipid hydroperoxide glutathione peroxidase GPX4 (Homo sapiens) (UniProt P36969). Description: Primary qHTS Assay for Inhibitors of Recombinant Selenoprotein Glutathione Peroxidase 4 (GPX4) (AID 1845192). Further: nearly all actives have a fitted effect of over 65% in size. Further: potency means the concentration at half of the fitted maximal effect. On activity change, negative = inhibition: on the % scale 0 is the no-effect control and ±100 the full control effect. As to conditions: recombinant GPX4, GR-coupled NADPH fluorescence, 15 min; series mostly up to 50 µM. Put shortly: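 GR-coupled assay: recombinant GPX4 preincubated 30 min with compound at room temperature; final 200 nM GPX4, 1 mM GSH, 0.5 mM cumene hydroperoxide, 0.5 mM NADPH, 100 nM GR, 0.01% BSA, pH 7.5 Tris. NADPH fluorescence (340/450 nm) read at 0 and 15 min.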

The target of assay [3] is Luciferin 4-monooxygenase (Photinus pyralis) (UniProt P08659). Description: Primary firefly luciferase (FLuc) qHTS assay for identification of artifact compounds. (AID 1845220). Further: nearly all actives have a fitted effect of over 60% in size.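 On activity change, negative = inhibition: plate controls were DMSO vehicle for no effect and no enzyme for full effect.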 As to conditions: purified firefly luciferase, luminescence, 5 min; series mostly up to 54.1 µM. Put shortly: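 D-luciferin and ATP (10 uM each, final) in Tris acetate buffer pH 7.6 were incubated with compounds for 15 min at room temperature. The reaction was started with 10 nM Photinus pyralis luciferase and luminescence read after 5 min. Percent inhibition was fitted to a 4-parameter Hill equation.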

A short description of assay [4]: Primary fluorescence-based thiol-reactive (MSTI) qHTS assay for identification of artifact compounds. (AID 1845221).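 Further: thiol-reactive compounds lower the probe fluorescence signal; nearly all actives have a fitted effect of over 65% in size.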 The note with it: MSTI thiol-reactivity probe, 1 h; series mostly up to 53.8 µM. A digest of the protocol:
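Curve-fitted percent inhibition (4-parameter Hill) derived from fluorescence, Ex 525/Em 598 nm, scaled with Acetyl-MSTI and MSTI; 1 h incubation at room temperature.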

Assay [5] has as its system Nanoluciferase (engineered Oplophorus gracilirostris luciferase). Description: Primary Nanoluciferase (NLuc) qHTS assay for identification of artifact compounds. (AID 1845222).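 Further: 0% = DMSO and -100% = no enzyme.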 The note with it: NLuc-conditioned medium, Nano-Glo luminescence, 5 min; series mostly up to 54.1 µM. Put shortly: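 Diluted conditioned medium from NLuc-expressing S16 cells treated with compounds for 15 min at room temperature, then Nano-Glo substrate added; luminescence read after 5 min. Percent inhibition versus no-enzyme and DMSO controls fitted to 4-parameter Hill equation.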

Assay [6] is described as follows: Primary redox qHTS assay for identification of artifact compounds. (AID 1845223). As to conditions: Amplex Red/HRP redox cycling with DTT, fluorescence; series mostly up to 53.8 µM. Put shortly: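 Amplex Red (25 uM) and HRP (250 mU/mL) in HBSS, with compounds for 15 min, then 250 uM DTT for 30 min, room temperature, dark. Fluorescence 525/598 nm read; normalized to DMSO and 10 uM DA3003; Hill fit.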

A short description of assay [7]: Quantitative High-Throughput drug screen in 47 multiple myeloma cell lines against the NCATS MIPE library collection: FR4_PLB cell viability assay (AID 1918924; further: nearly all actives have a fitted effect of over 35% in size; further: potency means the concentration at half of the fitted maximal effect). The note with it: FR4_PLB myeloma cells viability, CellTiter-Glo ATP, 48 h; series mostly up to 45.8 µM. Put shortly: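 Myeloma cell lines, 500 cells per well, exposed to MIPE 4.0 library compounds for 48 h at 37C, 5% CO2. Viability from ATP by CellTiter-Glo luminescence; normalised to DMSO (100%) and media-only (0%) wells.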

The nature of assay [8]: Quantitative High-Throughput drug screen in 47 multiple myeloma cell lines against the NCATS MIPE library collection: Delta47_JCRB cell viability assay (AID 1918925; further: nearly all actives have a fitted effect of over 45% in size; further: potency means the concentration at half of the fitted maximal effect). The note with it: Delta47 myeloma viability, CellTiter-Glo ATP, 48 h; series mostly up to 45.8 µM. A digest of the protocol:
(§1)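 Luminescent ATP measurement with CellTiter-Glo gives viability, scaled between DMSO-only wells (100%) and media-only wells (0%). Cells, 500 per well, faced library compounds for 48 hours at 37C.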

A short description of assay [9]: Quantitative High-Throughput drug screen in 47 multiple myeloma cell lines against the NCATS MIPE library collection: EJM_DSMZ cell viability assay (AID 1918926; further: nearly all actives have a fitted effect of over 30% in size; further: potency means the concentration at half of the fitted maximal effect). The note with it: EJM myeloma cell viability, CellTiter-Glo ATP, 48 h; series mostly up to 45.8 µM. A digest of the protocol: as §1
A short description of assay [10]: Quantitative High-Throughput drug screen in 47 multiple myeloma cell lines against the NCATS MIPE library collection: KMM1_JCRB cell viability assay (AID 1918960). Further: nearly all actives have a fitted effect of over 30% in size. Further: potency means the concentration at half of the fitted maximal effect. As to conditions: KMM1 myeloma viability, CellTiter-Glo ATP luminescence, 48 h; series mostly up to 45.8 µM. A digest of the protocol: (§2)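 Myeloma cells at 500 per well in 1536-well format treated with MIPE 4.0 library by pin transfer for 48 h at 37C, 5% CO2. Viability from ATP luminescence (CellTiter-Glo), normalized to DMSO (100%) and media-only (0%) wells.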

A short description of assay [11]: Quantitative High-Throughput drug screen in 47 multiple myeloma cell lines against the NCATS MIPE library collection: AMO1_DSMZ cell viability assay (AID 1918927; further: nearly all actives have a fitted effect of over 30% in size; further: potency means the concentration at half of the fitted maximal effect). The note with it: AMO1 myeloma cells viability, CellTiter-Glo ATP luminescence, 48 h; series mostly up to 45.8 µM. A digest of the protocol:
as §1

Assay [12] can be described thus: Quantitative High-Throughput drug screen in 47 multiple myeloma cell lines against the NCATS MIPE library collection: ARP1_JJKsccF8 cell viability assay (AID 1918928; further: nearly all actives have a fitted effect of over 40% in size; further: potency means the concentration at half of the fitted maximal effect). As to conditions: ARP1 myeloma cells viability, CellTiter-Glo ATP, 48 h; series mostly up to 45.8 µM. Put shortly: as §2
A short description of assay [13]: Quantitative High-Throughput drug screen in 47 multiple myeloma cell lines against the NCATS MIPE library collection: ARD_JJKsccE7 cell viability assay (AID 1918929; further: potency means the concentration at half of the fitted maximal effect). The note with it: ARD myeloma cell line viability, CellTiter-Glo, 48 h; series mostly up to 45.8 µM. A digest of the protocol:
as §1

SMILES strings stand for the structures. “And” between values parts separate entries of the source, which are not always exact repeats. Equal values may be shown once. Inconclusive results are not listed. Some compounds were tested as several samples or in several runs, with calls that do not always agree. The source made the active and inactive calls. The call rests on the fitted dose curve; in most records, active means well fitted curve in the direction sought with a large enough effect; inconclusive means small, poorly fitted or top-dose-only effect, or another doubt; inactive means no such curve, though single readings can be large; an effect the other way counts as inactive or inconclusive.

Sequence of Phospholipid hydroperoxide glutathione peroxidase GPX4 (Homo sapiens) (P36969 whole entry, looked up): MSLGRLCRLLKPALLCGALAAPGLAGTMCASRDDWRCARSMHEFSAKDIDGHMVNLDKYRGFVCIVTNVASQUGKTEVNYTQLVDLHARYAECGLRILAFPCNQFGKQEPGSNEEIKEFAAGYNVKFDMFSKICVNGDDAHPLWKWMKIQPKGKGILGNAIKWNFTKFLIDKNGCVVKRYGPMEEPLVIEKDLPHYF
Sequence of Glutathione peroxidase 1 (Homo sapiens) (P07203 whole entry, looked up): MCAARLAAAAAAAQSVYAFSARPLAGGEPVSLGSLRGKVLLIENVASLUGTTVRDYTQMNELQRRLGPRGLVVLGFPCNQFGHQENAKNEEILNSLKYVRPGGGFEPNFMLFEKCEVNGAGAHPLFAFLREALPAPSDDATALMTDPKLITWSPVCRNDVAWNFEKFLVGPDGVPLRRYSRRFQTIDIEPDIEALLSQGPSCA

For the compound `COP(=S)(OC)Oc1ccc(S(=O)(=O)N(C)C)cc1`, the Potency entry in [1] and in assay [2] was “inactive” in each case.
`Nc1ccccc1`: the Potency result in [1] and in [2] was “inactive” each time.
Turning to `O=c1c(C2CC(c3ccc(-c4ccc(Br)cc4)cc3)Cc3ccccc32)c(O)sc2ccccc12` (configuration not stated), the Potency in [1] is 22.7 µM (active). Further, the Potency result in assay [2] is “inactive”.
`C[C@@H]1CC2=CC(=O)CC[C@@H]2[C@H]2CC[C@@]3(C)[C@@H](CC[C@]3(C)O)[C@@H]21`: the Potency result in assay [1] and in assay [2] was “inactive” in each case.
For `C=CCN1C[C@H](C)N([C@H](c2ccc(C(=O)N(CC)CC)cc2)c2cccc(OC)c2)C[C@H]1C`, the outcome in assay [1] was “inactive [at 9.52 µM]”; in [3] it was “inactive [at 11.6 µM]”. Moreover, in assay [2], the activity change, negative = inhibition was -0.741% [at 9.73 µM] (inactive). Further, the activity change, negative = thiol reactive in [4] is 24.3% [at 11.5 µM] (inactive). Moreover, in [5], the activity, negative = inhibition is 1.52% [at 11.6 µM] (inactive). Also, the redox activity (% of DA3003) in [6] is 9.33% [at 11.5 µM] (inactive).
`CCOC(=O)CC(SP(=S)(OC)OC)C(=O)OCC` (configuration not stated): in [2], the Potency entry is “inactive”.
Take `COP(=S)(OC)Oc1ccc(SC)c(C)c1`: the Potency result in assay [1] and in assay [2] was “inactive” each time.
On to `O=C(Nc1ccc(Br)cc1)c1cc(Br)cc(Br)c1O`, for which, in assay [2], the Potency result is “inactive”.
In the case of `COP(=S)(OC)Oc1cc(Cl)c(Cl)cc1Cl`, the Potency result in [1] and in assay [2] was “inactive” throughout.
Turning to `CN1C(=O)COc2c(C(=O)NC3CN4CCC3CC4)cc(Cl)cc21` (configuration not stated), the Potency entry in assay [1], in assay [2], in [7], in assay [8], in assay [9] and in [10] was “inactive” each time.
For the compound `C[C@]12CC[C@@H]3c4ccc(OC(=O)N(CCCl)CCCl)cc4CC[C@H]3[C@@H]1CC[C@@H]2O`, the Potency result in assay [1] and in assay [2] was “inactive” in each case.
On to `C[C@]12CC[C@H]3[C@@H](CC[C@@]45O[C@H]4C(O)=C(C#N)C[C@]35C)[C@H]1CC[C@H]2O`, for which the Potency result in [1], in assay [2], in assay [9], in [11], in assay [12] and in [10] was “inactive” in each case.
`O=C(O)CCCc1ccc(N(CCCl)CCCl)cc1`: the Potency entry in assay [1], in [2], in assay [9], in assay [11], in assay [13] and in assay [10] was “inactive” each time.
In the case of `C[C@]12CC[C@H]3[C@@H](CCC4=CC(=O)CC[C@@H]43)[C@@H]1CC[C@@H]2OC(=O)CCc1ccco1`, the Potency entry in assay [1] and in assay [2] was “inactive” throughout.
As for `COC(=O)C(c1ccccc1)C1CCCCN1` (configuration not stated), the Potency entry in assay [1] and in assay [2] was “inactive” each time.
As for `Clc1ccc(C(c2ccc(Cl)cc2)C(Cl)(Cl)Cl)cc1`, the Potency entry in [1] and in assay [2] was “inactive” throughout.
As to `CNC(C)(C)Cc1ccccc1`, the Potency result in [1] and in assay [2] was “inactive” each time.
In the case of `CCC(CC)(CNC(=O)CCCO)c1cccc(OC)c1`, the Potency result in assay [1] and in assay [2] was “inactive” each time.
`C=C(C)[C@H]1CN[C@H](C(=O)O)[C@H]1CC(=O)O`: the Potency result in assay [1] and in assay [2] was “inactive” in each case.
Regarding `C[C@]12CC[C@@H]3c4ccc(OC(=O)N(CCCl)CCCl)cc4CC[C@H]3[C@@H]1CC[C@@H]2OP(=O)(O)O`, the Potency result in assay [1], in assay [8], in assay [9], in assay [11], in assay [12] and in assay [13] was “inactive” in each case. Besides, the Potency result in [10] is “inactive”. In addition, in [2], the Potency entry was “inactive and 12.6 µM (active)”. Besides, the result in assay [3], in assay [4] and in assay [5] was inactive.
As for `C[C@@H](N)[C@@H](O)c1ccccc1`, the Potency entry in assay [2] was “inactive”.
The same measure, in the same setting: with `COP(=S)(OC)SCN1C(=O)c2ccccc2C1=O` the entry was “inactive”.
With `C[C@]12CCC(=O)C=C1CC[C@@H]1[C@@H]2CC[C@]2(C)C(=O)CC[C@@H]12`, the Potency entry in [1] and in assay [2] was “inactive” throughout.
As to `c1ccc2c(c1)sc1ccccc12`, the Potency result in [1] and in assay [2] was “inactive” each time.
`C[C@](O)(CS(=O)(=O)c1ccc(F)cc1)C(=O)Nc1ccc(C#N)c(C(F)(F)F)c1`: the Potency result in assay [1] and in assay [2] was “inactive” in each case. For the same compound, the Potency is 14.8 µM (active) in assay [7]; 0.372 µM (active) in [8]; 0.372 µM (active) in assay [9]; 0.662 µM (active) in assay [11]; 18.7 µM (active) in assay [12]; 1.05 µM (active) in assay [13]. For the same compound, the Potency in assay [10] is 8.33 µM (active).
With `CCC(C)C(C)(COC(N)=O)COC(N)=O` (configuration not stated), the Potency entry in assay [1] and in assay [2] was “inactive” in each case.
Regarding `NC(=O)c1cc([N+](=O)[O-])cc([N+](=O)[O-])c1`, the Potency entry in [1] and in assay [2] was “inactive” each time.
Take `COc1cccc(C(=O)CCN[C@@H](C)[C@H](O)c2ccccc2)c1`: the Potency result in assay [1] and in assay [2] was “inactive” each time.
Turning to `C[C@]12CCC(=O)C=C1CC[C@@H]1[C@H]3CC[C@](C)(O)[C@@]3(C)CC[C@@H]12`, the Potency in [10] is 10.8 µM (active).
Turning to `COc1cc(OC)c(OC)cc1C=O`, the Potency entry in [7], in [8], in [9], in [11], in assay [12] and in [13] was “inactive” in each case. Also, the Potency entry in [10] was “inactive”.
For `CC(C)(C)NCC(O)c1cc(Cl)c(N)c(C(F)(F)F)c1` (configuration not stated), the Potency entry in [1] and in [2] was “inactive” in each case.
With `CC(C)C[C@H](CN)CC(=O)O`, the Potency result in assay [1], in assay [2], in [7], in [8], in assay [9] and in [11] was “inactive” each time. The Potency result in assay [12], in assay [13] and in [10] was “inactive” each time.
For `C#CC(O)(C=CCl)CC` (configuration not stated), the Potency entry in assay [1] and in assay [2] was “inactive” each time.
As for `CC(C)NC(C)C`, the Potency entry in assay [1] and in assay [2] was “inactive” each time.
